From PubChem BioAssay (EPA / NIEHS)
Inconclusive results are not listed. Some structures have more than one record in an assay (separate samples or runs), and their calls can disagree. The source made the active and inactive calls. Rule for the calls, unless noted: active = hit-call score of the fitted dose curve at least 0.9, where 1 is the maximum; inactive = score below 0.9.

Experiments:
[1] = BSK_3C_SRB: Viability Assessment in the BioMAP Diversity Plus: 3C Assay (AID 2283023); conditions: primary human endothelial cells (HUVEC);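 note: fitted both ways against DMSO so a hit may be signal rise or drop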
Procedure, shortened: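 Primary human umbilical vein endothelial cells in the 3C system were read 24 h after compound dosing. Total protein was stained with 0.1% sulforhodamine B after 10% TCA fixation and read at 560 nm, with bidirectional fitting against DMSO as baseline.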

[2] = read-out: Matrix Metallopeptidase 1 (MMP1), MMP1 (gene 4312); assay: BSK_BE3C_MMP1: BioMAP Diversity Plus: BE3C Assay for Matrix Metallopeptidase 1 (MMP1) Biomarker Activity (AID 2283024); conditions: primary human bronchial epithelial cells; actives raise or lower the signal
Procedure, shortened: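 Human primary bronchial epithelial cells (BE3C system) dosed for 24 h; MMP-1 quantified by ELISA. Bidirectional fit against DMSO; cytotoxicity tracked in parallel cultures by SRB total-protein staining.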

[3] = BSK_3C_Vis: BioMAP Diversity Plus: 3C Assay for Morphology Visualization (AID 2283025); conditions: primary human endothelial cells (HUVEC);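 note: fitted both ways so gain or loss versus DMSO counts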;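 for AC50: light microscopy image of cell morphology used as background control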
Procedure, shortened: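 Human umbilical vein endothelial cell morphology was inspected by light microscopy 24 h after chemical dosing; scored bidirectionally relative to DMSO.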

[4] = read-out: Pselectin, SELP (gene 6403); assay: BSK_4H_Pselectin: BioMAP Diversity Plus: 4H Assay for Pselectin Biomarker Activity (AID 2283026); conditions: primary human endothelial cells (HUVEC); actives raise or lower the signal
Procedure, shortened: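 Primary human umbilical vein endothelial cells were treated 24 h, and cell-surface P-selectin was then quantified by ELISA. Bidirectional fit versus DMSO; cytotoxicity checked in parallel cultures by SRB total-protein staining.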

[5] = BSK_4H_SRB: Viability Assessment in the BioMAP Diversity Plus: 4H Assay (AID 2283027); conditions: primary human endothelial cells (HUVEC);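 for AC50: curves fitted both ways versus DMSO so AC50 may be loss or gain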
Procedure, shortened: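 Absorbance at 560 nm of SRB-stained total protein served as the viability read-out in confluent primary human umbilical vein endothelium 24 h after chemical treatment. Curves were fitted bidirectionally against DMSO as negative control.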

[6] = BSK_BE3C_SRB: Viability Assessment in the BioMAP Diversity Plus: BE3C Assay (AID 2283028); conditions: primary human bronchial epithelial cells
Procedure, shortened: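 Human primary bronchial epithelial cells were exposed to test chemicals for 24 h. Total protein in parallel cultures was then measured by staining with 0.1% sulforhodamine B after 10% TCA fixation, with absorbance read at 560 nm. Activity was fitted bidirectionally against DMSO.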

[7] = read-out: Urokinase-type plasminogen activator receptor (uPAR), PLAUR (gene 5329); assay: BSK_4H_uPAR: BioMAP Diversity Plus: 4H Assay for Urokinase-type plasminogen activator receptor (uPAR) Biomarker Activity (AID 2283030); conditions: primary human endothelial cells (HUVEC); actives raise or lower the signal
Procedure, shortened: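 Primary human umbilical vein endothelial cells were exposed to chemical for 24 h before cell-surface uPAR was quantified by ELISA. Activity was fitted bidirectionally against the DMSO negative control baseline.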

[8] = read-out: Vascular endothelial growth factor receptor 2 (Homo sapiens) (UniProt P35968); assay: BSK_4H_VEGFRII: BioMAP Diversity Plus: 4H Assay for Vascular endothelial growth factor receptor 2 (VEGFR2) Biomarker Activity (AID 2283031); conditions: primary human endothelial cells (HUVEC); actives raise or lower the signal;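 for AC50: cell-surface VEGFR2 protein level quantified by ELISA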
Procedure, shortened: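 Primary human umbilical vein endothelial cells in the BioMAP 4H system were dosed with test chemical, and 24 h later VEGFRII was measured by ELISA. Activity was fitted bidirectionally against DMSO as negative control and baseline.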

[9] = read-out: Human Leukocyte Antigen - DR isotype (HLADR), HLA-DRA (gene 3122); assay: BSK_BE3C_HLADR: BioMAP Diversity Plus: BE3C Assay for Human Leukocyte Antigen - DR isotype (HLADR) Biomarker Activity (AID 2283032); conditions: primary human bronchial epithelial cells; actives raise or lower the signal
Procedure, shortened: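 Human primary bronchial epithelial cells (BE3C system) exposed to compound for 24 hours; cell-surface HLA-DR measured by ELISA, fitted bidirectionally relative to DMSO. Total protein by SRB in parallel cultures tracked cytotoxicity.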

[10] = read-out: Vascular cell adhesion molecule 1 (VCAM1), VCAM1 (gene 7412); assay: BSK_4H_VCAM1: BioMAP Diversity Plus: 4H Assay for Vascular cell adhesion molecule 1 (VCAM1) Biomarker Activity (AID 2283033); conditions: primary human endothelial cells (HUVEC); actives raise or lower the signal
Procedure, shortened: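 Primary human umbilical vein endothelial cells, 4H stimulation system, treated for 24 h; cell-surface VCAM-1 quantified by ELISA. Bidirectional fitting against DMSO; cytotoxicity tracked by SRB total-protein staining in parallel cultures.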

[11] = read-out: Interferon-gamma inducible Protein 10 (IP10), CXCL10 (gene 3627); assay: BSK_BE3C_IP10: BioMAP Diversity Plus: BE3C Assay for Interferon-gamma inducible Protein 10 (IP10) Biomarker Activity (AID 2283034); conditions: primary human bronchial epithelial cells; actives raise or lower the signal
Procedure, shortened: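 Primary human bronchial epithelial cells, with IP-10 measured by ELISA 24 hours after chemical dosing. Bidirectional fit against DMSO; cytotoxicity checked by SRB total protein staining in parallel cultures.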

[12] = read-out: Monokine induced gamma interferon (MIG), CXCL9 (gene 4283); assay: BSK_BE3C_MIG: BioMAP Diversity Plus: BE3C Assay for Monokine induced gamma interferon (MIG) Biomarker Activity (AID 2283035); conditions: primary human bronchial epithelial cells; actives raise or lower the signal;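 note: MIG protein measured by ELISA in BE3C cultures after 24 h of dosing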
Procedure, shortened: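 MIG level was determined by ELISA after 24 h chemical treatment of primary human bronchial epithelial cells. Values were fitted bidirectionally with DMSO as the negative control and activity baseline.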

[13] = read-out: Transforming growth factor beta 1 (TGFb1), TGFB1 (gene 7040); assay: BSK_BE3C_TGFb1: BioMAP Diversity Plus: BE3C Assay for Transforming growth factor beta 1 (TGFb1) Biomarker Activity (AID 2283036); conditions: primary human bronchial epithelial cells; actives raise or lower the signal
Procedure, shortened: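 Primary human bronchial epithelial cells dosed with chemical; TGF-b1 measured by ELISA 24 h after dosing. Bidirectional curve fitting against DMSO negative control; SRB total-protein staining in parallel cultures gauged cytotoxicity.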

[14] = read-out: Plasminogen activator inhibitor-1 (PAI1), SERPINE1 (gene 5054); assay: BSK_BE3C_PAI1: BioMAP Diversity Plus: BE3C Assay for Plasminogen activator inhibitor-1 (PAI1) Biomarker Activity (AID 2283037); conditions: primary human bronchial epithelial cells; actives raise or lower the signal
Procedure, shortened: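 Primary human bronchial epithelial cells (BE3C system) exposed 24 h; PAI-1 quantified by ELISA. Parallel sulforhodamine B staining of total protein flags cytotoxicity. Bidirectional fit versus DMSO.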

[15] = read-out: urokinase plasminogen activator (uPA), PLAU (gene 5328); assay: BSK_BE3C_uPA: BioMAP Diversity Plus: BE3C Assay for urokinase plasminogen activator (uPA) Biomarker Activity (AID 2283038); conditions: primary human bronchial epithelial cells; actives raise or lower the signal;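 note: uPA protein level quantified by ELISA in cell cultures; uPA read one day after compound addition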
Procedure, shortened: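 Human primary bronchial epithelial cells were exposed to chemical for 24 h, then uPA levels were measured by ELISA. Responses were fitted bidirectionally against DMSO as negative control and baseline. Parallel SRB staining of total protein gauged overt cytotoxicity.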

[16] = read-out: Interleukin-6 (IL6), IL6 (gene 3569); assay: BSK_CASM3C_IL6: BioMAP Diversity Plus: CASM3C Assay for Interleukin-6 (IL6) Biomarker Activity for (AID 2283040); conditions: primary human coronary artery smooth muscle cells; actives raise or lower the signal
[17] = read-out: Tissue plasminogen activator (tPA), PLAT (gene 5327); assay: BSK_BE3C_tPA: BioMAP Diversity Plus: BE3C Assay for Tissue plasminogen activator (tPA) Biomarker Activity (AID 2283041); conditions: primary human bronchial epithelial cells; actives raise or lower the signal;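 note: tPA level quantified by ELISA one day after compound addition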
Procedure, shortened: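 Primary human bronchial epithelial cells in the BE3C system, exposed to compound for 24 h. tPA was quantified by ELISA; DMSO served as baseline, with gain or loss of signal fitted. Cytotoxicity checked in parallel cultures by SRB total-protein staining.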

[18] = molecular target: human Vitamin D Receptor (VDR), VDR (gene 7421) (UniProt P11473); assay: ATG_VDR_TRANS: Attagene TRANS-FACTORIAL HepG2 Assay for human Vitamin D Receptor (VDR) (AID 2283022; active = hit-call score of the fitted dose curve at least 0.9, where 1 is the maximum)
Procedure, shortened: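 HepG2 cells were transiently transfected with multiple GAL4-UAS reporter units, so signal reflects exogenous chimeric receptor-Gal4 activity. After 24 h compound exposure, reporter mRNA was measured by RT-PCR, fluorescent labelling and capillary electrophoresis, fitted for gain of signal versus DMSO.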

[19] = read-out: Thrombomodulin, THBD (gene 7056); assay: BSK_3C_Thrombomodulin: BioMAP Diversity Plus: 3C Assay for Thrombomodulin Biomarker Activity (AID 2283029); conditions: primary human endothelial cells (HUVEC); actives raise or lower the signal
Procedure, shortened: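 Human umbilical vein endothelial cells were exposed to chemicals for 24 h; cell-surface thrombomodulin quantified by ELISA, with bidirectional fitting against DMSO baseline.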

[20] = read-out: Urokinase-type plasminogen activator receptor (uPAR), PLAUR (gene 5329); assay: BSK_BE3C_uPAR: BioMAP Diversity Plus: BE3C Assay for Urokinase-type plasminogen activator receptor (uPAR) Biomarker Activity (AID 2283039); conditions: primary human bronchial epithelial cells; actives raise or lower the signal;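 note: cells exposed to compound for one day before measurement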
Procedure, shortened: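 Primary human bronchial epithelial cells dosed for 24 h; uPAR quantified by ELISA with bidirectional fitting against DMSO. Overt cytotoxicity assessed in parallel cultures by SRB total-protein staining (0.1% SRB, 560 nm).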

Measured: AC50

Chain of human Vitamin D Receptor (VDR), VDR (gene 7421) (P11473 whole entry, looked up, the tested form may be a part): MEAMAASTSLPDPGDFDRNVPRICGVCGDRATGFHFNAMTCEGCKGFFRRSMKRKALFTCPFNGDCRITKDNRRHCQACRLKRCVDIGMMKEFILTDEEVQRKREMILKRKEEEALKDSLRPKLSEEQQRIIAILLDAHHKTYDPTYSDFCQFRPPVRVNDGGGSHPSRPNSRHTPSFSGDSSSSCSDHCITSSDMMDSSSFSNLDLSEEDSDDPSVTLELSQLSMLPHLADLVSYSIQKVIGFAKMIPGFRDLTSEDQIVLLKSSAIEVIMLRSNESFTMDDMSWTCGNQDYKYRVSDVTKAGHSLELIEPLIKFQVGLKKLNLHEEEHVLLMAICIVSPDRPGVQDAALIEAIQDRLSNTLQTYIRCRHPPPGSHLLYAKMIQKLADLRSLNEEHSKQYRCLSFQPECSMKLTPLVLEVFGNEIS

C#C[C@]1(O)CC[C@H]2[C@@H]3CCC4=Cc5oncc5C[C@]4(C)[C@H]3CC[C@@]21C
active: [1] 3.97 µM | [3] 37.5 µM | [4] 35.2 µM | [5] 7.33 µM | [7] 3.97 µM | [10] 30.1 µM | [11] 31.2 µM
not listed: [18] | [19] | [20]
inactive: all other assays above

c1ccc2sc(SN(C3CCCCC3)C3CCCCC3)nc2c1
active: [1] 6.8 µM | [2] 6.54 µM | [3] 8.8 µM | [4] 5.21 µM | [8] 5.07 µM | [10] 5.45 µM | [11] 2.67 µM
not listed: [19] | [20]
inactive: all other assays above

Cc1cc(C2(c3cc(C)c(O)cc3C)OS(=O)(=O)c3ccccc32)c(C)cc1O
not listed: [3] | [13] | [18] | [19] | [20]
inactive: all other assays above

CC[Si](OC(C)=O)(OC(C)=O)OC(C)=O
inactive: [18] | [1] | [2] | [4] | [5] | [6] | [7] | [8] | [9] | [10] | [11] | [12] | [14] | [15] | [16] | [17]
active: [10] 0.195 µM

COc1cc(C=O)ccc1OC(=O)C(C)C
not listed: [3] | [13] | [19] | [20]
inactive: all other assays above

CC(=O)OCCC(C)CC(C)(C)C (stereo not given)
not listed: [3] | [13] | [19] | [20]
inactive: all other assays above

CCC(=O)OCc1ccccc1
not listed: [3] | [13] | [19] | [20]
inactive: all other assays above

CNC[C@H](O)c1cccc(O)c1
not listed: [19] | [20]
inactive: all other assays above

CC(=O)O[C@]1(C(C)=O)CC[C@H]2[C@@H]3C[C@H](C)C4=CC(=O)CC[C@]4(C)[C@H]3CC[C@@]21C
active: [2] 5.07 µM | [9] 10 µM | [16] 0.0082 µM
not listed: [18] | [19] | [20]
inactive: all other assays above

CCCCCCCCC=O
not listed: [19] | [20]
inactive: all other assays above

O=P(c1ccccc1)(c1ccccc1)c1ccccc1
not listed: [18]
inactive: all other assays above

CN(CCOc1ccc(CC2SC(=O)NC2=O)cc1)c1ccccn1 (stereo not given)
active: [4] 1.12 µM | [7] 11.6 µM | [9] 20 µM | [10] 8.46 µM | [11] 11 µM | [14] 0.21 µM
not listed: [18] | [20]
inactive: all other assays above
